This passage reports growth results from PubChem BioAssay (NCI).

Among the test systems are UACC-62 melanoma; TK-10 renal; SK-MEL-28 melanoma; EKVX NSCLC; CAKI-1 renal.
Assay in all cases: NCI-60 one-dose screen, 48 h (100 = growth as untreated, 0 = no growth, -100 = all killed)
Details in all cases: 10 µM unless noted

“And” between values parts separate entries of the source, which are not always exact repeats. Equal values may be shown once. Compounds without any hit were thinned out: in the full panel of roughly 83,000, 20% have a hit.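 Cell lines were cultured in 96-well plates, exposed to a single compound concentration, and assessed for percent growth 48 hours later.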 The source made the active and inactive calls. Rule for the calls: active = growth percent below 10; inactive = the rest.

Consider `CC(C)=CCc1c(OC(=O)c2c(C)cc(O)cc2O)cc(CO)c(CO)c1O`, for which the growth was -76.6% [100 µM] (active) and -100% [100 µM] (active) in the test on UACC-62 melanoma; 1.66% [100 µM] (active) and -100% [100 µM] (active) in the test with TK-10 renal.
For `COc1ccc(C2c3cc4c(c(OC)c3CC3OCC(=O)C32)OCO4)cc1OC` (stereo unspecified), the growth was 26% [100 µM] (inactive) and 3.65% [100 µM] (active) in the test on UACC-62 melanoma; 46.4% [100 µM] (inactive) and -11% [100 µM] (active) with TK-10 renal.
Turning to `CNC(=S)/C(=N\Nc1nc[nH]c1C(N)=O)C(N)=S`, the growth in the test on UACC-62 melanoma is -8.08% [100 µM] (active) and 0.0251% [100 µM] (active); with TK-10 renal, 5.27% [100 µM] (active) and 4.34% [100 µM] (active).
`N#CC(=S)Nc1ccc(F)cc1`: the growth was 8.57% [100 µM] (active) and 0.965% [100 µM] (active) in the test with UACC-62 melanoma; 33.9% [100 µM] (inactive) and 8.52% [100 µM] (active) in the test with TK-10 renal.
Turning to `C=C(C)C(=O)OC1CC2(C)OC(=CC2=O)C(C)CC2OC(=O)C(=C)C12` (stereo unspecified), the growth with UACC-62 melanoma is -97% [100 µM] (active); with TK-10 renal it was -96.8% [100 µM] (active).
`CC(C)=CC(O)C/C(C)=C/CC/C(C)=C/CCC1(C)C(CCCO)/C(=C(/C)C=O)CCC1(C)O` (stereo unspecified): the growth is -21.5% [100 µM] (active) and 2.9% [100 µM] (active) in the test on UACC-62 melanoma; 49.7% [100 µM] (inactive) and 9.22% [100 µM] (active) in the test with TK-10 renal.
As for `CCOC(=O)COc1cc(-c2ccccc2)nc2cc(F)ccc12`, the growth with UACC-62 melanoma was 67.3% [100 µM] (inactive) and 60.3% [100 µM] (inactive); with TK-10 renal it was 95.9% [100 µM] (inactive) and 90.1% [100 µM] (inactive).
As for `CC(C)/C(Cl)=N/OC(=O)Nc1cccc(C(F)(F)F)c1`, the growth in the test with UACC-62 melanoma is -93.1% [100 µM] (active) and -100% [100 µM] (active); in the test on TK-10 renal, -100% [100 µM] (active).
As for `CNC(=S)c1nnsc1N`, the growth with UACC-62 melanoma was 70.7% [100 µM] (inactive) and -2.69% [100 µM] (active); in the test on TK-10 renal, 103% [100 µM] (inactive) and 37.1% [100 µM] (inactive).
With `COc1cc2oc3c(c(=O)c2c(O)c1/C=C/C(C)C)CCC(C)(C)Oc1cc(O)ccc1-3`, the growth in the test on UACC-62 melanoma is -23.1% [100 µM] (active) and -100% [100 µM] (active); in the test on TK-10 renal, 35% [100 µM] (inactive) and -96.5% [100 µM] (active).
Regarding `CO/C(N)=C(\C#N)N=Cc1ccc2ccccc2c1`, the growth was -20.4% [100 µM] (active) and 1.77% [100 µM] (active) in the test with UACC-62 melanoma; 12.8% [100 µM] (inactive) and -44.8% [100 µM] (active) in the test on TK-10 renal.
As for `COc1ccc(/C=C2/NC(=S)N=C2Cl)cc1`, the growth is 82.8% [100 µM] (inactive) and 23.4% [100 µM] (inactive) in the test on UACC-62 melanoma; 92.7% [100 µM] (inactive) and -42.1% [100 µM] (active) with TK-10 renal.
Turning to `OCc1ccccc1OC1OC(CO)C(O)C(O)C1O` (stereo unspecified), the growth in the test on UACC-62 melanoma is 85.4% [100 µM] (inactive) and 95.9% [100 µM] (inactive); in the test with TK-10 renal, 97.4% [100 µM] (inactive) and 97.5% [100 µM] (inactive).
Consider `N#C/C=C1\C=CC(O)C(O)C1OC1OC(CO)C(O)C(O)C1O` (stereo unspecified), for which the growth in the test on UACC-62 melanoma was 95% [100 µM] (inactive) and 88.4% [100 µM] (inactive); with TK-10 renal, 97.1% [100 µM] (inactive) and 93.8% [100 µM] (inactive).
Take `Cc1ccc(NC(=O)/C(Cc2cc(=O)oc3cc(O)ccc23)=N\NC(C)(C)C)cc1C`: the growth is 87.9% [100 µM] (inactive) and 92.2% [100 µM] (inactive) in the test on UACC-62 melanoma; 103% [100 µM] (inactive) and 101% [100 µM] (inactive) in the test on TK-10 renal.
Take `CCC(C)C1(O)OC2CC3(C)OC(=CC3=O)/C(C)=C\C3OC(=O)C1(C)C32` (stereo unspecified): the growth is -34.4% [100 µM] (active) and -100% [100 µM] (active) in the test on UACC-62 melanoma; 41.8% [100 µM] (inactive) and -90.7% [100 µM] (active) with TK-10 renal.
Take `NC(Cc1ccc(S(=O)(=O)O)cc1)C(=O)NC(Cc1ccc(S(=O)(=O)O)cc1)C(=O)NC(Cc1ccc(S(=O)(=O)O)cc1)C(=O)NC(Cc1ccc(S(=O)(=O)O)cc1)C(=O)O` (stereo unspecified): the growth was 86.3% [100 µM] (inactive) and 93.4% [100 µM] (inactive) in the test with UACC-62 melanoma; 102% [100 µM] (inactive) and 111% [100 µM] (inactive) in the test on TK-10 renal.
For `Cc1ccc(F)cc1NC(=O)O/N=C(\Cl)C(C)C`, the growth with UACC-62 melanoma is 82.6% [100 µM] (inactive) and 60.7% [100 µM] (inactive); in the test with TK-10 renal it was 65.6% [100 µM] (inactive) and 72.9% [100 µM] (inactive).
As to `CC1(C)S[C@H](CN)N[C@H]1C(=O)OC(c1ccccc1)c1ccccc1`, the growth was 34.2% [100 µM] (inactive) and -100% [100 µM] (active) in the test on UACC-62 melanoma; 49% [100 µM] (inactive) and -32.5% [100 µM] (active) with TK-10 renal.
Turning to `O=C1NC(N/N=C\c2ccccc2)=N/C1=C/c1ccccc1`, the growth in the test on UACC-62 melanoma is -53.2% [100 µM] (active) and -100% [100 µM] (active); in the test with TK-10 renal it was -49.7% [100 µM] (active) and -77.5% [100 µM] (active).
On to `COc1ccc(/C=c2\[nH]c3nc(=O)c(N4CCOCC4)c(N)n3c2=O)cc1`, for which the growth in the test with UACC-62 melanoma is 67.5% [100 µM] (inactive) and 26% [100 µM] (inactive); in the test on TK-10 renal, 72% [100 µM] (inactive) and 6.01% [100 µM] (active).
`CC1(C)Oc2ccc3c(=O)cc(-c4ccc(F)cc4)oc3c2C1C(=O)O` (stereo unspecified): the growth was 78.1% [100 µM] (inactive) and 87.8% [100 µM] (inactive) in the test on UACC-62 melanoma; 100% [100 µM] (inactive) and 99.3% [100 µM] (inactive) in the test on TK-10 renal.
For `CCCCCCCCCCCCC/C=C/[C@H]1[C@@H](C(=O)OC)N1S(=O)c1ccc(C)cc1` (stereo partly specified), the growth was 64.8% [100 µM] (inactive) and 3.51% [100 µM] (active) with UACC-62 melanoma; 107% [100 µM] (inactive) and 52.5% [100 µM] (inactive) in the test on TK-10 renal.
Take `C[C@@H]1C[C@@H]2OC(=O)[C@]3(C)[C@H]2[C@@H](OC3(C)O)[C@]2(C)C(=O)C=C[C@@H]12` (stereo partly specified): the growth was -84.2% [100 µM] (active) and -97.9% [100 µM] (active) with UACC-62 melanoma; -7.81% [100 µM] (active) and -18.5% [100 µM] (active) with TK-10 renal.
Turning to `CCO/C=N\C1=C(C#N)SC2=N/C(=C\c3ccc(OC)cc3)C(=O)N21`, the growth with UACC-62 melanoma is 71.9% [100 µM] (inactive) and 70.7% [100 µM] (inactive); with TK-10 renal, 92.7% [100 µM] (inactive) and 103% [100 µM] (inactive).
For the compound `COc1cc([C@H]2OC[C@@H]3C(c4cc(OC)c5c(c4)OCO5)OC[C@H]23)cc(OC)c1OC` (stereo partly specified), the growth in the test on UACC-62 melanoma is 66.5% [100 µM] (inactive) and 25.8% [100 µM] (inactive); with TK-10 renal, 84.5% [100 µM] (inactive) and 28.7% [100 µM] (inactive).
For `C/C(=C\COc1cc(O)c2c(c1)C(=O)c1cc(C)cc(O)c1C2=O)CCC1OC1(C)C` (stereo unspecified), the growth is 41.3% [100 µM] (inactive) and 6.17% [100 µM] (active) with UACC-62 melanoma; 42.6% [100 µM] (inactive) and 20.6% [100 µM] (inactive) with TK-10 renal.
Take `O=C1c2ccccc2-c2c1c1ccccc1c(=O)n2CCO`: the growth in the test with UACC-62 melanoma was -21.8% [100 µM] (active) and -78.7% [100 µM] (active); in the test with TK-10 renal, 41.8% [100 µM] (inactive) and 3.35% [100 µM] (active).
With `COC(=O)C(=O)C(C(=O)C(=O)Nc1nc2ccc(C)cc2s1)c1nc2ccc([N+](=O)[O-])cc2[nH]c1=O` (stereo unspecified), the growth was 61.1% [100 µM] (inactive) and 52.2% [100 µM] (inactive) in the test with UACC-62 melanoma; 115% [100 µM] (inactive) and 75.4% [100 µM] (inactive) in the test with TK-10 renal.
As to `O=C1C=CC=C/C1=C1\N=C(c2ccccc2OCC(=O)c2ccc(Br)cc2)SS1`, the growth in the test on UACC-62 melanoma was 48.5% [100 µM] (inactive) and 35.3% [100 µM] (inactive); in the test with TK-10 renal it was 65.8% [100 µM] (inactive) and 57.6% [100 µM] (inactive).
`CC1=CC(=O)c2ccc(C)cc2C1=O`: the growth is -90.3% [100 µM] (active) and -100% [100 µM] (active) with UACC-62 melanoma; -100% [100 µM] (active) with TK-10 renal.
As for `C[N+](C)(CCNC(=O)c1cccc2cc3ccccc3nc12)Cc1ccc([N+](=O)[O-])s1`, the growth was 63.1% [25 µM] (inactive) and 28.9% [25 µM] (inactive) in the test on UACC-62 melanoma; 72% [25 µM] (inactive) and 30.2% [25 µM] (inactive) in the test on TK-10 renal.
For the compound `Nc1ccn(C2OC(CO)C(O)C2O)c(=O)n1` (stereo unspecified), the growth in the test on SK-MEL-28 melanoma was 58.1% (inactive) and 105% (inactive) and 110% (inactive); with EKVX NSCLC, 99.2% (inactive) [middle of 4 runs]; in the test on CAKI-1 renal, 26.9% (inactive) and 4.29% (active) and 95.4% (inactive).
With `CCOC(=O)C(=O)C(CCC(=O)c1ccc2ccccc2c1O)C(=O)OCC` (stereo unspecified), the growth in the test on UACC-62 melanoma is 85.4% [100 µM] (inactive) and 81.5% [100 µM] (inactive); in the test on TK-10 renal, 125% [100 µM] (inactive) and 106% [100 µM] (inactive).
On to `C=C1C(=O)O[C@H]2C[C@@]3(C)[C@H](O)CCC(=C)[C@@H]3[C@@H](OC(C)=O)[C@H]12`, for which the growth with UACC-62 melanoma is -98.5% [100 µM] (active) and -92.2% [100 µM] (active); in the test on TK-10 renal it was -98% [100 µM] (active) and -95.5% [100 µM] (active).
`O=C1NC(N/N=C\C(O)C(O)C(O)C(O)CO)=N/C1=C\c1ccc(Cl)cc1` (stereo unspecified): the growth with UACC-62 melanoma is -24.3% [100 µM] (active) and -100% [100 µM] (active); with TK-10 renal, 47.7% [100 µM] (inactive) and -100% [100 µM] (active).
For `CC(C)=CCc1cc(C2COc3cc4c(c(O)c3C2=O)C=CC(C)(C)O4)c(O)cc1O` (stereo unspecified), the growth is -86.8% [100 µM] (active) and -97.1% [100 µM] (active) in the test with UACC-62 melanoma; -14.3% [100 µM] (active) and -100% [100 µM] (active) in the test with TK-10 renal.
For `COc1cc2c(c3c1c(=O)c1ccccc1n3C)C=C([N+](=O)[O-])C(C)(C)O2`, the growth in the test on UACC-62 melanoma was -21.5% [100 µM] (active) and -100% [100 µM] (active); with TK-10 renal it was 31.2% [100 µM] (inactive) and -98.1% [100 µM] (active).
Consider `COc1ccc(-c2nc3ccccc3c(=S)n2OC(C)=O)cc1`, for which the growth with UACC-62 melanoma is -63.4% [25 µM] (active) and -95.7% [25 µM] (active); in the test on TK-10 renal it was 47% [25 µM] (inactive) and -21.7% [25 µM] (active).
With `C=CCNC1=C2C[C@@H](C)C[C@@H](OC)[C@@H](OC(=O)CCCN)[C@H](C)/C=C(\C)[C@@H](OC(N)=O)[C@H](OC)/C=C\C=C(/C)C(=O)NC(=CC1=O)C2=O`, the growth was -57.7% [100 µM] (active) and -64.4% [100 µM] (active) in the test with UACC-62 melanoma; -57.4% [100 µM] (active) and -99.4% [100 µM] (active) with TK-10 renal.
